Several values for one entry are separate records, joined by “and”; a condition that tells them apart may be missing. Equal values may be shown once. Results filed as inconclusive are left out. Where a call stands in place of a potency, no number is given. Activity calls are given as the source filed them. Calls follow the shape of the dose curve; as a rule, active = well fitted cell-killing curve with a large enough effect in the repeat runs; inconclusive = weak or mixed curves, or effect the other way; inactive = no such curve, though single readings can be large or run the other way.
Potency is read from the fitted curve at half-maximal effect.

A short description of this assay: qHTS assay to identify small molecule antagonists of the peroxisome proliferator-activated receptor gamma (PPARg) signaling pathway - cell viability counter screen (AID 743194). Also: nearly all actives have a fitted effect of over 55% in size. Conditions: PPARg-bla HEK293H viability, CellTiter-Glo luminescence, 17 h, co-treated with 50 nM rosiglitazone; series mostly up to 62.6 µM. An excerpt: U.S. Tox21 Program National Center for Advancing Translational Sciences [NCATS] NIH Chemical Genomics Center [NCGC] U.S. Environmental Protection Agency [EPA] National Institutes of Environmental Health Sciences [NIEHS] National Toxicology Program [NTP] U.S. Food and Drug Administration [FDA] Tox21 Assay Overview: The peroxisome proliferator-activated receptors (PPARs) are lipid-activated transcription factors of the nuclear receptor superfamily with three distinct subtypes namely PPAR alpha, PPAR delta (also called PPAR beta) and PPAR gamma (PPARg). All these subtypes heterodimerize with Retinoid X receptor (RXR) and these heterodimers regulate transcription of various genes. PPAR-gamma receptor (glitazone receptor) is involved in the regulation of glucose and lipid metabolism. To identify the compounds that activate PPAR-gamma signaling, GeneBLAzer PPAR gamma UAS-bla HEK293H cell line (Invitrogen, Carlsbad, CA, USA) containing a beta-lactamase reporter gene under the control of an Upstream Activator Sequence (UAS) was used to screen the Tox21 compound library. The cytotoxicity of the Tox21 compound library against the PPARg-bla cell line was tested in parallel by measuring the cell viability using CellTiter-Glo assay in the same wells.
Tox21 Assay Protocol Summary: PPARg-bla cells were dispensed at 3000 cells/5uL/well in 1536-well black wall/clear bottom plates using a Multidrop Combi (Thermo Fisher Scientific, Waltham, MA) dispenser. After the assay plates were incubated at 37 C and 5% CO2 for 5 h, 23 nL of compounds dissolved in DMSO, positive controls or DMSO only was transferred to the assay plate by a Pintool station (Kalypsys, San Diego, CA), followed by addition of 1ul Rosiglitazone (50 nM, final concentration in the wells). The assay plates were incubated at 37 C for 17 h, and then 1 uL of LiveBLAzerTM B/G FRET substrate was added using a Bioraptr Flying Reagent Dispenser (FRD) workstation (Beckman Coulter, Indianapolis, IN, USA). The assay plates were incubated at room temperature for 1 h and fluorescence intensity was measured by an Envision plate reader (PerkinElmer, Shelton, CT). For cell viability readout that measures cytotoxicity, 4 ul/well of CellTiter-Glo reagent was added into the assay plates using a Flying Reagent Dispenser. After 30 min incubation at room temperature, the luminescence intensity in the plates was measured using a ViewLux plate reader (PerkinElmer).
On the technique in general: In qHTS, concentration-response curves come from the screen itself.
With `Oc1ccc(C(c2ccc(O)cc2)C(Cl)(Cl)Cl)cc1`, the Potency was 43.5 µM (active). In the case of `O=S1(=O)CCCO1` it was “inactive”. In the case of `C=C[C@@]1(C)CC(=O)[C@]2(O)[C@@]3(C)[C@@H](O)CCC(C)(C)[C@@H]3[C@H](O)[C@H](OC(C)=O)[C@@]2(C)O1` it was “inactive”; in that of `CC(C)[N+](C)(CCOC(=O)C1c2ccccc2Oc2ccccc21)C(C)C`, “inactive”; in that of `CN(C)CCCN1c2ccccc2Sc2ccc(Cl)cc21`, 38.9 µM (active) and 26.6 µM (active). With `CCC/C=C/C=O`, the Potency entry was “inactive”. In the case of `NCCN` it was “inactive”; in that of `CN(C)C`, “inactive”; in that of `c1ccc2ncccc2c1`, “inactive”.

For the molecule `Cc1ccc(C(C)(C)C)c(O)c1`, the Potency entry was “inactive”. The same measure for `C/C=C/C(=O)N(CC)c1ccccc1C`: “inactive”; for `CC1(C)NC(=O)N(c2ccc([N+](=O)[O-])c(C(F)(F)F)c2)C1=O`: “inactive”.

For `IC(I)I`, the Potency entry is “inactive”. The same measure for `O=C(O)CCCCCCCCCCCC(=O)O`: “inactive”. The same measure for `Nc1ccc2c(c1)C(=O)c1ccccc1C2=O`: “inactive”. In the case of `Oc1c(Cl)ccc(Cl)c1Cl` it was “inactive”.

On to `[O-]/[N+](=N\O)c1ccccc1`, for which the Potency entry was “inactive”.

In the case of `C=CCNCC=C`, the Potency result was “inactive”. In the case of `COc1cc([C@H]2Oc3cc([C@H]4Oc5cc(O)cc(O)c5C(=O)[C@@H]4O)ccc3O[C@@H]2CO)ccc1O` it was “inactive”; in that of `O=C1OC2(c3ccccc31)c1cc(I)c(O)c(I)c1Oc1c2cc(I)c(O)c1I`, “inactive”; in that of `COc1ccc(C(=O)c2ccccc2O)c(O)c1`, “inactive”.

On to `CCO[Si](CCCNC(N)=O)(OCC)OCC`, for which the Potency result is “inactive”. In the case of `Cc1ccc(S(=O)(=O)NCl)cc1` it was “inactive”; in that of `c1ccc2c(c1)ccc1cc3c(ccc4ccccc43)cc12`, “inactive”; in that of `CC(=O)OC(C)C`, “inactive”.

For the molecule `Cc1ccc(C)c(O)c1`, the Potency result is “inactive”. The same measure for `C=CC(=O)OCCCC`: “inactive”. For `Cc1ccc(S(=O)(=O)O)cc1C`, the Potency result was “inactive”. The same measure for `Nc1cc([N+](=O)[O-])ccc1C(=O)O`: “inactive”; for `CN(C)/N=N/c1nc[nH]c1C(N)=O`: “inactive”; for `ClC/C=C/CCl`: “inactive”.

With `O=C(O)c1cc(=O)[nH]c(=O)[nH]1`, the Potency entry is “inactive”. Turning to `COC(=O)c1ccc(C)cc1`, the Potency entry was “inactive”. As to `CC1(C)C(C=C(Cl)Cl)C1C(=O)OCc1cccc(Oc2ccccc2)c1` (stereo not given), the Potency result is “inactive”. Take `CC(C)(Oc1ccc(Cl)cc1)C(=O)O`: the Potency entry is “inactive”. With `CCCCCC=O`, the Potency entry was “inactive”.

With `Nc1ccc2c(O)cc(S(=O)(=O)O)cc2c1`, the Potency result is “inactive”.

On to `CC1(C)O[C@@H]2C[C@H]3[C@@H]4C[C@H](F)C5=CC(=O)C=C[C@]5(C)[C@@]4(F)[C@@H](O)C[C@]3(C)[C@]2(C(=O)CO)O1`, for which the Potency result was “inactive”. In the case of `Cc1ccc([N+](=O)[O-])c(C)c1` it was “inactive”; in that of `CC(=O)Oc1c(C)c(C)c2c(c1C)CC[C@@](C)(CCC[C@H](C)CCC[C@H](C)CCCC(C)C)O2`, “inactive”.

The record behind these values is PubChem BioAssay (Tox21).
